From PubChem BioAssay (EPA / NIEHS)
Results filed as inconclusive are left out. Where a structure was tested more than once in an assay, its records may differ in their call. The source made the active and inactive calls. The calls were made as follows, unless noted: active = hit-call score of the fitted dose curve at least 0.9, where 1 is the maximum; inactive = score below 0.9.

Legend:
[1] = CCTE_Shafer_MEA_acute_AB: CCTE's Alamar Blue Assay for Cytotoxicity in the Neural Acute Assay, Shafer Lab (AID 2284069; active = hit-call score of the fitted dose curve at least 0.9, where 1 is the maximum;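 also: active compounds lower the viability signal compared with DMSO wells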)
Outline: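 Read-out: resazurin fluorescence (ex 544, em 590 nm) after CTB reagent at 1:6 dilution in fresh media. Cells: primary rat cortical neuron networks, DIV 13 or 15, chemically exposed on MEA plates; DMSO as negative control/baseline.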

[2] = CCTE_Shafer_MEA_acute_LDH: CCTE's Lactate Dehydrogenase Assay for Cytotoxicity in the Neural Acute Assay, Shafer Lab (AID 2284086; active = hit-call score of the fitted dose curve at least 0.9, where 1 is the maximum;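 also: active means LDH release rises above DMSO vehicle level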)
Outline: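 Primary rat cortical neurons on 48-well MEA plates, treated on day 13 or 15 post-plating. After the 40-min recording with compound, medium LDH release was read by absorbance at 490 nm. Gain of signal was fitted against DMSO negative control.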

[3] = CCTE_Shafer_MEA_dev_burst_rate: CCTE's Neural Network Formation Assay for Burst Rate, Shafer Lab (AID 2284042);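 as to AC50: potency for loss of burst rate below DMSO control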
Outline: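 Rat primary cortical cultures on PEI/laminin MEA; compound from plating, re-dosed at DIV 5, 9 media change. Single-electrode bursts/recording length, well mean of active electrodes; AUC over DIV 5–12 recordings; loss-of-signal vs DMSO.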

[4] = CCTE_Shafer_MEA_dev_bursting_electrodes_number: CCTE's Neural Network Formation Assay for Number of Bursting Electrodes, Shafer Lab (AID 2284043; active = hit-call score of the fitted dose curve at least 0.9, where 1 is the maximum;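 as to AC50: potency is for loss of bursting electrodes relative to DMSO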)
Outline: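 Primary rat cortical neurons plated on 16-electrode MEA wells, exposed from day 0 with compound renewed at DIV 5 and 9. Electrodes bursting ≥1 burst per 2 min counted on days 5, 7, 9 and 12; trapezoidal AUC across days, fitted for loss versus DMSO.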

[5] = CCTE_Shafer_MEA_dev_interburst_interval_mean: CCTE's Neural Network Formation Assay for Mean Interburst Interval, Shafer Lab (AID 2284046);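 also: well-mean interburst interval of bursting electrodes as AUC over four recording days; curve fitted for decrease in interburst interval relative to DMSO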
Outline: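 Rat cortical neurons, 1.5 x 10^5 cells/well, 48-well MEA; compound from day 0 through DIV 12, media and treatment renewed DIV 5/9. Recordings DIV 5, 7, 9, 12; well-mean interburst interval → trapezoidal AUC, loss direction vs DMSO.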

[6] = CCTE_Shafer_MEA_dev_inter_network_spike_interval_mean: CCTE's Neural Network Formation Assay for Mean Inter-network Spike Interval, Shafer Lab (AID 2284047);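 as to AC50: potency for a decrease in mean inter-network spike interval below DMSO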
Outline: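 Primary rat cortical neurons on PEI-coated 48-well MEAs (16 electrodes/well) were exposed from plating day 0 to DIV 12, with dosing renewed at DIV 5 and 9. Recordings at DIV 5, 7, 9, 12 were collapsed by trapezoidal AUC, loss-of-signal fit vs DMSO.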

[7] = CCTE_Shafer_MEA_dev_spike_duration_mean: CCTE's Neural Network Formation Assay for Mean Spike Duration, Shafer Lab (AID 2284051);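 also: mean network spike duration pooled as area under curve over DIV 5 to 12 recordings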;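 as to AC50: potency for a decrease in mean network spike duration versus DMSO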
Outline: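 Rat cortical primary cultures, 48-well MEA (16 electrodes/well); compound from plating, renewed DIV 5, 9. Network spike duration (AxIS adaptive detector) recorded DIV 5/7/9/12, combined as trapezoidal AUC; loss direction vs DMSO.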

[8] = CCTE_Shafer_MEA_dev_network_spike_duration_std: CCTE's Neural Network Formation Assay for Standard Deviation of Network Spike Duration, Shafer Lab (AID 2284052);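 also: area under curve of spike duration SD across recording days 5 to 12; hits are decreases in network spike duration SD versus DMSO vehicle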
Outline: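 Rat cortical cultures, 1.5 x 10^5 cells/well, exposed continuously from plating to DIV 12 with media/compound renewal at DIV 5, 9. Spontaneous activity recorded DIV 5/7/9/12, AxIS adaptive spike detector; AUC across days; negative direction vs DMSO.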

[9] = CCTE_Shafer_MEA_dev_per_network_spike_spike_number_mean: CCTE's Neural Network Formation Assay for Mean Number of Spikes in a Network Spike, Shafer Lab (AID 2284053);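 as to AC50: fitted as decrease in spikes per network spike relative to DMSO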
Outline: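 Rat cortical primary cultures on 48-well MEA; compound from day 0, re-dosed with full media change DIV 5, 9. Recorded DIV 5, 7, 9, 12; spikes in 0.05 s window at network-spike peak ÷ total network spikes; AUC; loss vs DMSO.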

[10] = CCTE_Shafer_MEA_dev_per_network_spike_spike_percent: CCTE's Neural Network Formation Assay for Percent of Spikes in a Network Spike, Shafer Lab (AID 2284054)
Outline: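 Rat primary cortical neurons were grown on 48-well MEA plates (16 electrodes/well), exposed from plating day 0 through day 12, with treatment renewed on DIV 5 and 9. Percent of spikes within 0.05 s network-spike peaks was measured, summarised as AUC across days 5, 7, 9, 12.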

[11] = CCTE_Shafer_MEA_dev_AB: CCTE's Alamar Blue Assay for Cytotoxicity in the Neural Network Formation Assay, Shafer Lab (AID 2284083; active = hit-call score of the fitted dose curve at least 0.9, where 1 is the maximum;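 also: resazurin reduction fluorescence as viability of cultured neurons; twelve days of exposure from plating with re-dosing on DIV 5 and 9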)
Outline: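 Rat cortical primary cultures, 1.5 x 10^5 cells/well on MEA; continuous compound exposure over 12 days of network development, re-dosed with full medium change DIV 5 and 9. Alamar Blue fluorescence; loss of signal = cytotoxicity vs DMSO baseline.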

[12] = CCTE_Shafer_MEA_dev_mutual_information_norm: CCTE's Neural Network Formation Assay for Mutual Information Normalization, Shafer Lab (AID 2284091);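 as to AC50: mutual information between electrodes summarised as area under curve across four recording days; potency is for a decrease in mutual information relative to DMSO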
Outline: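 Primary rat cortical neurons on PEI-coated 48-well MEA plates, 1.5 x 10^5 cells/well, exposed from day 0 through day 12 with re-dosing at DIV 5 and 9. Mutual information between electrodes recorded days 5, 7, 9, 12; trapezoidal AUC, loss-of-signal fit versus DMSO.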

[13] = CCTE_Shafer_MEA_dev_correlation_coefficient_mean: CCTE's Neural Network Formation Assay for Mean Correlation Coefficient, Shafer Lab (AID 2284093);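 as to AC50: well mean pairwise spike train correlation integrated as AUC over recording days 5 to 12; potency fitted for loss of correlation relative to DMSO vehicle wells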
Outline: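 Rat cortical cultures, 1.5 x 10^5 cells/well, dosed from day 0 for 12 days. Spontaneous spikes recorded DIV 5/7/9/12; electrode-pair correlation coefficients averaged, AUC taken. Fit in loss direction vs DMSO.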

[14] = target: Estrogen receptor (Homo sapiens) (UniProt P03372); assay: CCTE_Deisenroth_AIME_384WELL_LUC_Shift: CCTE's 384-well Estrogen Receptor Transactivation Assay with AIME metabolic competence data shift (ERTA luciferase; difference in metabolism positive and negative), Deisenroth Lab (AID 2284041);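 also: shift is response with S9 minus without S9 so positive means metabolism raised ER signal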
Outline: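 Chemicals (0.002–200 uM, 10 points) pre-incubated 2 h with alginate-encapsulated induced male Sprague Dawley rat liver S9 or S9-free, then medium applied 24 h to VM7Luc4E2 cells; luciferase. Endpoint is per-concentration difference, S9-positive minus negative.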

[15] = CCTE_Shafer_MEA_dev_LDH: CCTE's Lactate Dehydrogenase Assay for Cytotoxicity in the Neural Network Formation Assay, Shafer Lab (AID 2284068; active = hit-call score of the fitted dose curve at least 0.9, where 1 is the maximum;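 also: exposure for twelve days from plating with re-dosing on DIV 5 and 9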)
Outline: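 Rat cortical primary neurons, MEA culture; dosing day 0–12, full medium plus compound exchange DIV 5, 9. Read-out: LDH enzyme activity, spectrophotometric. DMSO = negative control/baseline; signal loss → cytotoxicity.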

Measured: AC50

Sequence of Estrogen receptor (Homo sapiens) (P03372 whole entry, looked up): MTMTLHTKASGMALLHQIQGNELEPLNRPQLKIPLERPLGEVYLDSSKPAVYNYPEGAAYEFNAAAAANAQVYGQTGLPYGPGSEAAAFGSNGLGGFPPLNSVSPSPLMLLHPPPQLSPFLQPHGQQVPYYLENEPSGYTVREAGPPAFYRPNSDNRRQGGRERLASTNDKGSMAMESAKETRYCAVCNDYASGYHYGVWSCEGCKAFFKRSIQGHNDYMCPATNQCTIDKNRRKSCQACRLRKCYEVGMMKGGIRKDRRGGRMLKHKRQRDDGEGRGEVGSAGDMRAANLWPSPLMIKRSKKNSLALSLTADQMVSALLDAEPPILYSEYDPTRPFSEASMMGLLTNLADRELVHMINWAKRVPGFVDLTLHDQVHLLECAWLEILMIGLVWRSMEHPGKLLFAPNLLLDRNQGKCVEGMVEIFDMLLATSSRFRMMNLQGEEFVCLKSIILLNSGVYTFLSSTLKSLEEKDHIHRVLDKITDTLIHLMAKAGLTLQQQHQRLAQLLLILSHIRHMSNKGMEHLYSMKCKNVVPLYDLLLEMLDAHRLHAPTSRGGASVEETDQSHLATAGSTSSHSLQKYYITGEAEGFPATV

Oc1c(Cl)cc(Cl)cc1Sc1cc(Cl)cc(Cl)c1O
inactive: [1] | [2]

OCC(CO)(CBr)CBr
inactive: [1] | [2]

O=C(OC(=O)C(F)(F)C(F)(F)F)C(F)(F)C(F)(F)F
not listed: [1] | [2] | [14] | [15]
inactive: all other assays above

COc1cc([N+](=O)[O-])ccc1N
inactive: [14]

CC(=O)Nc1ccc(O)cc1
inactive: [3] | [4] | [5] | [6] | [7] | [8] | [9] | [10] | [15] | [1] | [11] | [2] | [12] | [13]
active: [4] 82.4 nM

CCC(C)c1ccccc1O (configuration not stated)
inactive: [1]

CN(Cc1cnc2nc(N)nc(N)c2n1)c1ccc(C(=O)N[C@@H](CCC(=O)O)C(=O)O)cc1
active: [3] 36.5 nM | [4] 20.9 nM | [5] 136 nM | [6] 30.8 nM | [7] 34.3 nM | [8] 42.2 nM | [9] 25.8 nM | [10] 25.3 nM | [15] 8.02 nM | [11] 38.9 nM | [12] 19.1 nM | [13] 18.9 nM

NC(C(F)(F)F)C(F)(F)F
not listed: [1] | [2] | [14] | [15]
inactive: all other assays above

CN(CCO)S(=O)(=O)C(F)(F)C(F)(F)C(F)(F)C(F)(F)C(F)(F)C(F)(F)C(F)(F)C(F)(F)F
not listed: [1] | [2] | [11] | [14] | [15]
inactive: all other assays above

FCOC(C(F)(F)F)C(F)(F)F
not listed: [1] | [2] | [14] | [15]
inactive: all other assays above

O=C(C=C(O)C(F)(F)F)C(F)(F)F
not listed: [1] | [2] | [11] | [14]
inactive: all other assays above
